The values that follow come from the supplement of paper PMC3334620.

The full ranking holds about 33,000 sequences; the median of “E-score (-0.5 to 0.5)” is about -0.011, and the highest 2% start at about 0.28. The full list was thinned out, with the highest values kept by preference.

The target in the test is T1, Gcr1 (UniProt P07261).
T1 sequence: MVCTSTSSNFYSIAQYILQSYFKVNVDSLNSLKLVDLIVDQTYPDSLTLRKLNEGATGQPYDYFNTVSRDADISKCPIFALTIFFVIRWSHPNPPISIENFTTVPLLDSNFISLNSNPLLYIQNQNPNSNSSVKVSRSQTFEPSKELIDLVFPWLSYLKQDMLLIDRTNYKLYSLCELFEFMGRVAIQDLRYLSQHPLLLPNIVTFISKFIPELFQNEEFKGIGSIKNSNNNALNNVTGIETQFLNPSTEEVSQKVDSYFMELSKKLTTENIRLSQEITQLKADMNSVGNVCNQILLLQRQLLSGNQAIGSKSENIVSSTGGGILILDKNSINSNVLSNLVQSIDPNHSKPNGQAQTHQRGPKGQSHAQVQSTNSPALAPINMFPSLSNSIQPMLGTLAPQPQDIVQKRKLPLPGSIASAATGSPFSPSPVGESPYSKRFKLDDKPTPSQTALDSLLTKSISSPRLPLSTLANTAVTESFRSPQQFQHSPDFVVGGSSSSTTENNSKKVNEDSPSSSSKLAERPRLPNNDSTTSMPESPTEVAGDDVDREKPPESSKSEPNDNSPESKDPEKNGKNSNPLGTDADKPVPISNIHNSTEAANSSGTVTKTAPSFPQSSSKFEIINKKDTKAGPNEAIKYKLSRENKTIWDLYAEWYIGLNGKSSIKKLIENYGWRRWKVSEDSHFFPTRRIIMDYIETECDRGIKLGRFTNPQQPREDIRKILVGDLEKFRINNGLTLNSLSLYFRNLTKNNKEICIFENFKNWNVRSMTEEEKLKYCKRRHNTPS
The test is described as follows: PBM E-score (8-mer binding enrichment) (E-score (-0.5 to 0.5)); higher = stronger / more preferred TF binding. Particulars: protein concentration: 100 nM; construct: GST-full length. The procedure:
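Universal 'all 10-mer' protein binding microarrays (Agilent AMADID 015681) probed with GST-tagged S. cerevisiae TFs (full-length or DBD) made by in vitro transcription/translation (PURExpress), about 100-200 nM. Bound TF was detected with fluorescent anti-GST. Each ungapped 8-mer (which stands for itself and its reverse complement) is scored by the PBM enrichment score (E-score), a modified Wilcoxon-Mann-Whitney statistic from -0.5 to +0.5, computed with the Universal PBM Analysis Suite. Scale: above 0.35 generally sequence-specific binding.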
Consider TACCGGAA, for which the “PBM E-score” value came to 0.341.
Turning to ATAGCTGC, the “PBM E-score” value worked out at 0.285.
Consider AGGCCTAA, for which the “PBM E-score” value is -0.0235.
To AATGCTAA belongs 0.206.
In the case of AAAGGACG it was 0.025; in that of CGGCGTCA, 0.0965.
To ACTTCCAC belongs 0.261; to ACGCCATG, -0.0676.
Take GGTCTGGA: the “PBM E-score” value is 0.0233.
In the case of CCCTGTAG it was 0.107.
With CGAACCAC, the “PBM E-score” value worked out at 0.0103.
Regarding AGGCAGCG, the “PBM E-score” value came to 0.0171.
On to CAAAGGAA, for which the “PBM E-score” value is 0.104.
As for ATAGGAAT, the “PBM E-score” value was determined as 0.27.
In the case of CCGACATA, the “PBM E-score” value was determined as 0.0516.
On to CGCACCTA, for which the “PBM E-score” value was 0.0792.
In the case of GTAGTGTA it was -0.0351; in that of AACGCTGC, 0.0719; in that of CCAAAATC, 0.136.
To CAGGCGCC belongs 0.361.
As for ATTACTGC, the “PBM E-score” value amounted to -0.0604.
Turning to GAAGCTCA, the “PBM E-score” value was 0.224.
With ATAGGAAC, the “PBM E-score” value turned out to be 0.319.
As to AAGAGGAT, the “PBM E-score” value was 0.0595.
In the case of GGCTCGCA it was -0.137; in that of GGTAGCAC, 0.0683.
ATTTCGGC: the “PBM E-score” value was 0.141.
On to CGGGACCC, for which the “PBM E-score” value is 0.306.
CCATCCCA: the “PBM E-score” value was -0.053.
On to TCAGCCAA, for which the “PBM E-score” value was -0.102.
As to ATGGAAGC, the “PBM E-score” value was determined as 0.344.
As to CATCCAAA, the “PBM E-score” value worked out at 0.298.
To AGGTTGCA belongs 0.125.
With AAGAAGGT, the “PBM E-score” value is 0.122.
Take CGGCGCCA: the “PBM E-score” value stood at 0.308.
For ACTCTAAC, the “PBM E-score” value is 0.00366.
As for AACGCCGC, the “PBM E-score” value amounted to 0.123.
To ATTATCCG belongs 0.00436; to CAGATTCC, 0.388; to GGCGCCAA, 0.377.
With AGTCCCGA, the “PBM E-score” value came out at -0.15.
With CACCACTC, the “PBM E-score” value is 0.134.
On to CGATGGGC, for which the “PBM E-score” value was determined as -0.0735.
To AGTTCCTG belongs 0.0262; to CCCAGAAG, 0.233; to TCCAAAAA, 0.253.
On to CGAGAGGA, for which the “PBM E-score” value stood at -0.113.
For ACGGAACC, the “PBM E-score” value was determined as 0.0697.
GATCTCAC: the “PBM E-score” value amounted to -0.257.
Consider ATGGATTC, for which the “PBM E-score” value is 0.272.
Take AGAAGCTG: the “PBM E-score” value is 0.348.
As for ACACGCCT, the “PBM E-score” value was determined as -0.087.
In the case of AGGCTTCC, the “PBM E-score” value came out at 0.436.
Regarding CAGGTATC, the “PBM E-score” value came out at 0.311.
In the case of GCCGGCGC it was 0.0181; in that of ATTTGGGA, 0.301.
For GTAATTTA, the “PBM E-score” value is 0.109.
For the sequence TCATCCAA, the “PBM E-score” value was -0.114.
On to AAAGGGTT, for which the “PBM E-score” value was found to be -0.0414.
To ATACTAGA belongs 0.0992; to GAGGAAGC, 0.391.
In the case of AGATTCCC, the “PBM E-score” value was 0.265.
To ACGCCCTA belongs 0.178.
Take CGACCGTC: the “PBM E-score” value stood at -0.41.
Regarding GAAGCTTA, the “PBM E-score” value was 0.136.
In the case of TGATACCA it was 0.107; in that of ACACCAGC, -0.126.
As for GCAGATTA, the “PBM E-score” value is 0.0499.
For AGTCCGGA, the “PBM E-score” value was determined as 0.0284.
As to GGACGCAC, the “PBM E-score” value is 0.127.
For the sequence ATGCTGGA, the “PBM E-score” value was 0.0516.
Regarding AGGCCGCC, the “PBM E-score” value was determined as 0.292.
Consider AAGAAGCA, for which the “PBM E-score” value stood at 0.165.
To AGTCCAAA belongs -0.0142; to AAGAGGAG, -0.0404; to AAGCAGCG, 0.135.
For ATGGCAGC, the “PBM E-score” value turned out to be 0.0656.
Consider ATTTTACG, for which the “PBM E-score” value came out at 0.337.
As for AGGAACCT, the “PBM E-score” value is 0.38.
Turning to GAAGAAGC, the “PBM E-score” value was 0.318.
Consider CCTTCCAC, for which the “PBM E-score” value is 0.208.
CCCGATGC: the “PBM E-score” value was determined as -0.124.
Regarding CGGGGCCC, the “PBM E-score” value was 0.219.
In the case of CCCAATAA it was 0.0668; in that of AGAGGATA, -0.0247.
GACCACAA: the “PBM E-score” value was 0.0254.
On to ATGTGCCG, for which the “PBM E-score” value is -0.205.
